High-throughput results from PubChem.
Pf Dd2 inh = Plasmodium falciparum Dd2 growth inhibition; Potency, µM (titrated, usually from 28.9 µM), usual class: inhibitors; actives 4.3% (n = 120,000); P. falciparum Dd2 growth, SYBR Green, 72 h; active = well fitted inhibition curve with a large enough effect; note: nearly all actives have a fitted effect of over 65% in size
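Readout: SYBR Green fluorescence, 485 nm excitation, 535 nm emission, after ~16 h lysis at 37C. Before that, Dd2-infected red cells (2.5% hematocrit) grew 72 h with compound, 29 uM top final concentration.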
Hits are given with their value; i = inactive; [ ] = remark or other dose. This excerpt belongs to a sample that is enriched for hits.

SMILES	Pf Dd2 inh
O=C1NC2(CCCN(C(=O)c3ccc4c(c3)OCO4)C2)Oc2ccccc21 (stereo not given)	i
Cc1cccc(-c2nc(CN3CCC(C(=O)N4CCc5nc6cc[nH]n6c(=O)c5C4)CC3)c(C)o2)c1	i[5.79 µM]
Cc1ccc(NC(=O)CCSc2nc(-c3ccco3)cc(C(F)(F)F)n2)cc1F	0.79µM
CCOCCCNc1nc2c(S(=O)(=O)c3ccc(CC)cc3)nnn2c2ccc(Cl)cc12	i
CCN(CC)Cc1cnc2c(C(=O)NC3CCNCC3)cnn2c1	i
O=C(Cn1cccc1-c1nc(-c2ccccc2)no1)Nc1ccccc1Cl	i
O=C([C@@H]1C[C@H](F)CN1C(=O)Nc1ccc(F)cc1)N1CCCCC1	i
CSCc1ccc(C(=O)NCCc2nc(-c3ccccn3)no2)o1	i
COc1ccc(NC(=O)c2ccc3c(=O)n4nc(Nc5ccccc5C)sc4nc3c2)cc1Cl	i
O=C(OCc1ccccc1)N1CCn2cc(C(=O)N3CCOCC3)nc2C1	i
Cc1ccc(N2C(=O)CSC23C(=O)N(CC(=O)NCCc2ccccc2)c2ccccc23)cc1 (stereo not given)	i
O=C(c1cc(-c2ccccc2)n[nH]1)N1CCc2c(nc(-c3ccc(F)cc3)[nH]c2=O)C1	i
O=C1NC(=NC2CCCCC2)C2(CCN(CC3CCCCC3)CC2)N1c1cccnc1	i
CC(NC(=O)Cc1ccc(N(Cc2ccccc2)C(=O)c2ccco2)cc1)c1ccccc1 (stereo not given)	i
COc1ccc2c(CNC3CCCCCC3)c(C(=O)O)n(Cc3cccc(F)c3)c2c1	i
COCc1cn([C@H]2CO[C@H]3[C@@H]2OC[C@H]3OC(=O)Nc2ccc(C)cc2)nn1	i
CCn1ccc(C(=O)NCC2Cn3cccc3C(=O)N2CC(C)C)n1 (stereo not given)	i
O=C(COc1cccc(F)c1)c1ccc2c(c1)N(CC(=O)N1CCOCC1)C(=O)CO2	i
Cn1nccc1C(=O)N1[C@@H]2CC[C@H]1CC(NC(=O)c1ccc(F)cc1)C2 (stereo not given in full)	i
Cc1ccc(NC(=O)N2C[C@@H](F)C[C@H]2C(=O)N2CCc3ccccc3C2)cc1Cl	i
COc1ccc(NC(=O)C2=NO[C@@H]3CN(Cc4ccc(F)cc4)C[C@H]23)cc1	i
CCOc1ccc(CCNc2ncnc3onc(-c4ccc(Cl)cc4)c23)cc1OCC	i
CCC(=O)N1CCc2cc(Br)cc(S(=O)(=O)CCC(=O)Nc3ccccc3C)c21	i
CC1CCc2nc(NC(=O)COc3ccc(C(C)(C)C)cc3)sc2C1 (stereo not given)	i
Cc1cccc(OCC2(CNS(=O)(=O)c3ccc(F)cc3)C[C@@H](O)[C@@H](O)C2)n1 (stereo not given in full)	i
SMILES	Pf Dd2 inh
O=C(c1ccccc1F)N1CCC2(CC1)COc1ccccc1CN2	1.1µM
Cc1cc(C(=O)N2C[C@@H](CO)[C@H](c3ccccn3)C2)no1	i
O=C(NCC1CCCN(C(=O)N2CCCC2)C1)c1ccc(-c2ccccc2)cc1 (stereo not given)	i
Cc1cccc(CSc2nc3cc(C(=O)NC4CCCC4)ccc3c(=O)n2Cc2ccccc2)c1	i
CCc1ccc(S(=O)(=O)c2cn(C)c3cc(OC)c(OC)cc3c2=O)cc1	i
O=C(O)c1ccc2c(c1)N(S(=O)(=O)c1ccccc1F)CC2	i
CCCOc1ccc(CNC(=O)c2ccc(-n3c(C)cc4c3CCC(C)C4)cc2)cc1 (stereo not given)	i[5.79 µM]
COc1ccc(C(=O)NCc2nnc3ccc(-c4ccc(Cl)cc4)nn23)cc1OC	i
CC(C)(C)OC(=O)N1CCC(c2c(C(=O)O)cnn2-c2ccc(F)cc2F)CC1	i
NC(=O)c1ccc(CC2CCN(C(=O)C3CCOCC3)CC2)cc1	i
Clc1ccccc1C1Cn2cnc(-c3nc(-c4ccccn4)no3)c2CO1 (stereo not given)	6.31µM
c1ccc2sc([C@H]3CCN(Cc4ccc5c(c4)OCO5)C3)nc2c1	i
COc1cccc(NC(=O)CC2Nc3cc(C)c(C)cc3NC2=O)c1 (stereo not given)	2.24µM
CC(C)c1ccc(Nc2c(-c3ccccc3O)nc3cnccn23)cc1	3.5µM
Oc1ccccc1-c1nc2cnccn2c1Nc1ccc(Cl)cc1	2.51µM
O=C(NCCc1ccncc1)C1c2ccccc2C(=O)N(C2CCCCC2)C12CCCCC2 (stereo not given)	10µM
CN(CC1CCN(CCc2cccc(F)c2)CC1)C(=O)COc1cccnc1	i
Cn1nc(C2CCN(S(=O)(=O)c3ccc4c(c3)CCCC4)CC2)n(C2CCCC2)c1=O	i
CCCNC(=O)N1CCC(c2noc(COc3ccc(F)cc3)n2)C1 (stereo not given)	i
COc1ccc(CSc2nc3ccncc3n2CC(=O)Nc2cc(C)cc(C)c2)cc1	i
Cc1cccc(CN2CCC(N3CCCC(C(=O)NC4CC4)C3)CC2)c1 (stereo not given)	i
CCCC1(CO)CCCN(Cc2cn3ccc(C)cc3n2)C1 (stereo not given)	10µM
Cc1ccccc1Nc1c(-c2ccc(O)cc2)nc2c(C)cccn12	11.2µM
CS(=O)(=O)N1CCC(OC2CCN(C(=O)Nc3ccccc3F)CC2)CC1	i
Cc1ccnn1CCC(=O)N1CC[C@H](N2CCN(C)CC2)[C@H](CCC(=O)O)C1	i
SMILES	Pf Dd2 inh
O=C(Nc1ccsc1)N[C@H]1C[C@H]2C(=O)NC[C@@H](CCC(=O)N3CCc4ccccc43)N2C1	i
Cc1ccc(C(=O)N2CC(Oc3ccc(F)c(C)c3)C2)cc1	i
Cc1sc2c(c1C)c(=O)n(Cc1ccccc1)c(=O)n2Cc1ccc(F)cc1	i
CN(c1ccccc1)c1ccc2nnc(-c3cc(C(=O)NCCc4ccccc4)ccn3)n2n1	8.91µM
CCOc1ccc(NC(=O)c2c(NCc3ccc(C)o3)sc3c2CCC(C)C3)cc1 (stereo not given)	11µM
COc1ccccc1C(=O)NC1CCN(c2cc(-c3ccccc3)[nH]n2)C1 (stereo not given)	i
Cn1cc(CNC(=O)C[C@@H]2C[C@H]3O[C@H](CNCc4ccccc4OC(F)(F)F)[C@@H](O)[C@H]3O2)cn1	i
COC(=O)c1c(NC(=O)c2ccc(S(=O)(=O)N3CCCC(C)C3)cc2)sc2c1CCN(C(C)C)C2 (stereo not given)	8.9µM
COc1ccc(C(=O)N2CCCC(c3nn(-c4ccccc4)c(=O)[nH]3)C2)cc1 (stereo not given)	i
CN1CCN(C(=O)[C@@H]2CCC[C@@H](NCc3cccc(Cl)c3)CN(C)C(=O)C2)CC1	i
Cc1cnc(CCNC(=O)c2ccnn2C)n1CC1CC1	i
COc1ccc(CN2CCc3nc(N4CCOCC4)[nH]c(=O)c3CC2)c(OC)c1OC	i[5.79 µM]
Cc1ccc(Cl)cc1N1CCN(S(=O)(=O)c2ccc3[nH]c4c(c3c2)CCCC4)CC1	i
O=C(NC1CC1)c1ccccc1OC1CN(C2CCC2)C1	2.8µM
COc1ccc(-c2ccccc2)cc1N1C(=O)[C@@H]2C[C@H]1CN2C(=O)C(C)(C)N	i
O=C(c1ccc2ncccc2c1)N1CCC2(CC1)CC(CO)N(C(=O)c1ccccc1)C2 (stereo not given)	i
Fc1ccccc1N1CCN(c2ncc3c(n2)CCN(Cc2ccc(Br)s2)C3)CC1	i
Cc1nc(NCCCc2csc(N)n2)cc(C2CC(O)C2)n1 (stereo not given)	i
O=C(c1ccnc(-c2cncnc2)c1)N1CCCC1	i
CC(C)CC(=O)N[C@H](C)c1onc(-c2ccc(Cl)cc2)c1C(=O)O	i
O=C(NCCc1nc2ccccc2n1Cc1ccc(Cl)cc1)c1ccccc1	i
CC1CCCCN1C(=O)c1cnc(Cc2c(Cl)cccc2Cl)[nH]c1=O (stereo not given)	i
CN(Cc1ccccc1)Cc1nc2c(n1Cc1ccccc1)C(=O)N(Cc1ccccc1C#N)CCN2	10µM
CCCc1noc(-c2cccn3c(CNC(=O)c4cccc(F)c4)nnc23)n1	i
Cc1cccc(N2CCN(C(=O)c3cnn(-c4ccccc4)c3C3CCN(C(=O)OC(C)(C)C)CC3)CC2)c1C	10µM
